# RGS4 inhibitor = blocks human RGS4-accelerated GTP hydrolysis. Transcreener GDP fluorescence polarization, RGS4-accelerated GTP hydrolysis. AID 504845. 0.039% of 390,000 active. P49798. Potency, µM (doses to about 114 µM), for the others: at the highest dose activity change, negative = inhibition, most hits filed as inhibitors; active = well fitted curve in the direction sought with a large enough effect; inconclusive = small, poorly fitted or top-dose-only effect, or another doubt; inactive = no such curve, though single readings can be large; an effect the other way counts as inactive or inconclusive; also: potency is read from the fitted curve at half-maximal effect; % is scaled to controls: 0 for no effect and ±100 for the full control effect; nearly all actives have a fitted effect of over 75% in size
# Target sequence (P49798 whole entry, looked up): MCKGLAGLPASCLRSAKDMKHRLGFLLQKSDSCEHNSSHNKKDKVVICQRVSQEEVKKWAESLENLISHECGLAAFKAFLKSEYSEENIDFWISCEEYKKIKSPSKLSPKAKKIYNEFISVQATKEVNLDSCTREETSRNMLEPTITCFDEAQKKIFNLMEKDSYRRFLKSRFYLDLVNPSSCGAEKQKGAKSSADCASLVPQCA
#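 MLSMR compounds (23 nl, pin-transferred) preincubated 10 min at room temperature with a 500nM (2x) first reagent, then RGS4 at 900nM (2x) plus Transcreener GDP mix added; fluorescence polarization (620/688 nm) read before and after 90 min at 30 °C.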
# Glioma ERSR ind = ER stress response induction in glioma | U87-MG GRP78 promoter luciferase reporter, 16 h | Potency, µM, inactives show top-dose activation, most hits filed as activators | 0.02% of 420,000 active | AID 602332; active = well fitted curve in the direction sought with a large enough effect; inconclusive = small, poorly fitted or top-dose-only effect, or another doubt; inactive = no such curve, though single readings can be large; an effect the other way counts as inactive or inconclusive; also: potency is read from the fitted curve at half-maximal effect; series mostly up to about 76 µM; % of control where 0% means no effect; nearly all actives have a fitted effect of over 35% in size
#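 ERSR induction read as luciferase luminescence (Bright-Glo, 10 min at room temperature) in stably transfected human U87-MG glioma cells exposed to compounds for 16 h, using GRP78 as sensor.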
# CtBP-E1A inh = blocks the CtBP interaction with E1A; AlphaScreen GST-E1A/His-CtBP binding, 1536-well; active compounds read low; activity change, % (test concentration not listed); AID 651724; 0.49% of 340,000 active; also: % is scaled to controls: 0 for no effect and ±100 for the full control effect
#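 AlphaScreen with 125 nM GST-E1A and 125 nM His-CtBP (5X stocks) in Tris pH 8.0, 300 mM NaCl, BSA, Tween 20, TCEP. Compounds preincubated 2 h at 37 deg C, then glutathione donor/nickel acceptor beads added for 1 h at 37 deg C in dark.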
# Six1-Eya2 inh = inhibitors of human Six1/Eya2 interaction | Q15475+O00167 | activity change, % (concentration not given with the values) | AlphaScreen GST-Six1/His-Eya2 binding, biochemical; active compounds read low | 0.56% of 360,000 active; also: % is scaled to controls: 0 for no effect and ±100 for the full control effect
#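 AlphaScreen luminescence read after one hour at 37 °C in darkness. Pin-transferred compounds met GST-Six1 and His-Eya2 protein (5X stock 250 nM/500 nM) plus glutathione donor and Ni-chelate acceptor beads (5X, 50 ug/mL).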
# pAkt inh = Akt phosphorylation inhibition | activity change, % for hits at 50 µM | 0.32% of 360,000 active | Neuro2A IGF-stimulated pAkt S473 HTRF, 20 min; active compounds read low; in the data active = activity change below about -80%; inconclusive = mostly about -51% to -80%; also: % is scaled to controls: 0 for no effect and ±100 for the full control effect
#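 Single-point screen (50 µM final compound) in Neuro2A cells stimulated 20 min with 6 nM IGF at 37 deg C. After lysis, Ser473-phosphorylated Akt read by HTRF (ex 330 nm, em 615/665 nm) as the 665/615 ratio.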
# An asterisk follows results filed as active; i = inactive; ? = inconclusive; · = no result given; ! = not confirmed by another sample; [ ] = another dose, or the depositor's remark. Shown are actives, neighbours in structure and some others; about 0.88% of the full set was active somewhere. Rule as the data show it, unless noted: active = activity change below about -65%; inconclusive = mostly about -30% to -63%; inactive = weaker than that.
SMILES,RGS4 inhibitor,Glioma ERSR ind,CtBP-E1A inh,Six1-Eya2 inh,pAkt inh
O=S(=O)(O)c1cccc2c(N=Nc3ccc(O)c4ncccc34)cccc12,-5.9%,-5.4%,-92.3*,32.0,i
COc1ccccc1C(=O)N[C@@H]1c2ccccc2C2(CCN(Cc3ccc4c(c3)OCO4)CC2)[C@H]1O,·,-1.3%,·,·,·
CCOC(=O)c1oc2c(c1C)C(=O)CCC2,-20.1%,0.5%,17.1,2.3,i
COc1ccccc1C1CN(Cc2cccc(OCCO)c2)Cc2ccccc2O1 (stereo not given),·,-2.3%,·,·,·
NCCCNCCCCNC(=O)C(O)NC(=O)CCCCCCN=C(N)N (stereo not given),·,-4.6%,·,·,·
Cc1cccc(NC(=O)CSCC(=O)Nc2cccc3ncccc23)c1,5.9%,-3.9%,-11.3,6.4,i
CC(=O)c1cn(CC(=O)Nc2ccccc2C)c2ccccc12,-20.0%,-3.7%,3.6,2.1,-111.3%*
CCN1CCN(C(=O)N[C@H](C(=O)N[C@@H]2C(=O)N3[C@@H](C(=O)O)C(C)(C)S[C@@H]23)c2ccccc2)C(=O)C1=O,·,-2.3%,·,·,·
CCN(CC)c1ccc(NC(=S)NC(=O)c2ccco2)cc1,?,-0.5%,3.1,-69.7*,i
CCOc1ccc(NC(=O)Cn2nnc(-c3ccccc3NC(=O)C3CC3)n2)cc1,-8.2%[11.4 µM],-2.0%,5.5,-0.6,-126.1%*
CCOC(=O)c1c(C)[nH]c(C(=O)OC(C(=O)N(C)C)c2ccccc2)c1C (stereo not given),·,-2.4%,·,·,·
Oc1ccc(Cl)cc1CNc1ccc(Br)cn1,-0.9%,?,3.9,-3.0,i
c1ccc(-c2cncnc2)nc1,-8.7%,-0.6%,-17.0,14.3,i
O=[N+]([O-])c1cccc(/C=N/n2c(-c3cccnc3)n[nH]c2=S)c1,-37.1%,2.3%,-9.9,-19.6,i
O=S(=O)(c1ccc(Cl)cc1)N1CCN(Cc2ccc(O)c3ncccc23)CC1,-13.3%,-5.6%,1.5,-92.3*,i
Cc1ccc(S(=O)(=O)CCc2nnc(NC(=O)c3ccccn3)s2)cc1,-12.0%,-1.9%,-91.8*,-90.4*,i
CCOc1ccc(N2C(=O)CC(C(C)c3ccccc3)C2=O)cc1 (stereo not given),-10.5%,0.8%,·,0.9,i
COCCNC(=O)CCC(=O)NNc1nc2ccccc2c2nc(-c3ccccc3)nn12,3.9%,3.4%,-17.2,-67.0*,i
CC(C)C(NC(=O)c1ccccn1)c1nnc2n1CCN(Cc1ccc3ccccc3c1)CC2 (stereo not given),·,-2.1%,·,·,·
CCCCCCC/C=N/Nc1nnc(Cc2ccccc2)c(=O)[nH]1,12.0%,-3.7%,-27.4,-22.9,i
c1ccc(C2=NNC(c3ccccn3)=NN2)nc1,-2.7%,-6.1%,-80.5*,-70.9*,i
Cc1ccc(/C=C2\SC(=S)N(/N=C/c3cc([N+](=O)[O-])ccc3O)C2=O)o1,?,-2.1%,-92.6*,-88.9*,i
COc1ccccc1CN1CCC2(CCC(CNC(=O)c3ccccc3N(C)C)O2)CC1 (stereo not given),·,-3.5%,·,·,·
O=[N+]([O-])c1cc(Cl)c2cccnc2c1O,2.3%,-2.2%,-91.5*,-81.3*,i
OCc1ccc(-c2nn(Cc3ccccc3)c3ccccc23)o1,23.8µM*!,0.6%,-8.7,-9.1,i
SMILES,RGS4 inhibitor,Glioma ERSR ind,CtBP-E1A inh,Six1-Eya2 inh,pAkt inh
COc1cccc(-c2nc3ccccc3c(=O)o2)c1,2.6%,?,-8.6,-0.4,i
NC(=S)N/N=C/c1c[nH]c2ccccc12,-28.2%,-0.4%,2.3,-11.1,i
O=C(C1CC1)N1CCc2cc(Br)cc(S(=O)(=O)N3CCCCCC3)c21,-43.4%,-0.8%,-7.0,-7.4,i
CCOC(=O)C1=C(C)N=C2SC(C)C(=O)N2C1c1ccc(OC(C)=O)c(OC)c1 (stereo not given),4.5%[11.4 µM],-10.1%,1.2,2.9,-103.9%*
CCN(CC)C1CCN(C(=O)c2cnn(-c3nccc(-c4ccco4)n3)c2C(C)C)C1 (stereo not given),·,-4.5%,·,·,·
O=C1c2ccccc2-c2onc3ccc(NCc4ccco4)c1c23,?,-5.5%,-93.0*,-84.9*,i
Cc1ccc(O)c(N=NC2=C(O)CC(C)(C)CC2=O)c1,-40.3%,-7.4%,-3.5,-90.3*,i
CCCOCc1cc(CN2CCN(c3cccc(Cl)c3)CC2)c(O)c2ncccc12,2.3%,-4.7%,·,·,·
c1ccc(-c2nc(-c3ccccn3)nc(-c3ccccn3)n2)nc1,15.3%,-4.7%,?,?,i
Cc1nc2sccn2c1CN1CCOc2ccc(CN3CCN(c4ccc(F)cc4)CC3)cc2C1,·,-2.8%,·,·,·
CN1CCN(C2CCN(Cc3ccc(O)c4ncccc34)CC2)CC1,-2.5%,-6.2%,·,·,·
Cc1ccc(N(Cc2cc(=O)[nH]c3ccccc23)C(=O)c2ccco2)cc1,-20.7%,?,-0.2,-3.7,-119.0%*
COc1ccc2nc(SCc3nc(N)nc(Nc4ccccc4)n3)[nH]c2c1,-16.6%,-2.3%,-3.0,-9.6,-101.5%*
CCN1CCN(C(=O)c2cnn(-c3ncc4c(n3)-c3ccccc3CCC4)c2COC)CC1,·,-2.8%,·,·,·
Cc1cc(C)cc(NC2=C(N)C(=O)c3ccccc3C2=O)c1,-32.8%,-1.9%,?,-70.2*,i
O=[N+]([O-])c1cccc(/C=N/Nc2nc(NCc3ccccc3)nc(N3CCOCC3)n2)c1O,12.6%,-0.7%,-66.7*,-94.0*,i
COc1cc(/C=C/c2ccc3c(Br)cc(Br)c(O)c3n2)ccc1O,?,28.2µM*,·,-3.2,i
CSc1ccccc1NC(=O)CN(C)C(=O)COc1cccc2cccnc12,-2.8%,-5.1%,-85.4*,-85.2*,i
O=C(CN1CCOCC1)N/N=C/c1c(O)ccc2ccccc12,3.5%,-6.8%,-93.1*,-94.6*,i
O=C(Nc1ccc2c(c1)OCO2)N1CCN(C/C=C/c2ccccc2)CC1,35.0%,-0.2%,-14.9,-9.5,-83.3%*
Cc1ccc(S(=O)(=O)N2CCN(C(=O)CSc3nc4ccccc4c(=O)[nH]3)CC2)cc1,8.6%,0.0%,-6.2,8.2,-95.3%*
CCc1ccc(N2CC(C(=O)OCC(=O)Nc3cc(C)on3)CC2=O)cc1 (stereo not given),42.8%,-1.2%,-0.7,0.5,-88.7%*
CCOC(=O)C(/C=N/c1cc(C)nn1-c1ccccc1)=C(\C)O,-10.7%,-1.6%,1.5,0.0,-110.1%*
CCOC(=O)/C(C#N)=C/Nc1ccccc1OC,-20.7%,-1.6%,6.1,-5.0,-98.5%*
Nc1nc(N)nc(-c2ccccn2)n1,-12.5%,0.1%,-72.6*,-81.1*,i
COc1ccc([C@H]2[C@H](C(=O)C(C)(C)C)N3N=Cc4ccccc4C3[C@]23N=C(c2ccccc2)OC3=O)cc1 (stereo not given in full),-13.4%,3.2%,-14.2,-18.7,i
